Experimental data as given in PubChem BioAssay (EPA / NIEHS).
Where “and” joins values, the source holds several entries; their conditions need not be identical. Equal values may be shown once. Inconclusive results are not listed. Some structures have more than one record in an assay (separate samples or runs), and their calls can disagree. Calls of active or inactive are those of the source. The calls were made as follows: active = hit-call score of the fitted dose curve at least 0.9, where 1 is the maximum; inconclusive = response in the unintended direction; inactive = score below 0.9.

molecular target: rat Mineralocorticoid Receptor (MR), Nr3c2 (gene 25672) (UniProt P22199); experiment: NVS_NR_rMR: NovaScreen (NVS) Nuclear Receptor Binding Assay for rat Mineralocorticoid Receptor (MR) (AID 2283355)
Sequence (P22199 whole entry, looked up): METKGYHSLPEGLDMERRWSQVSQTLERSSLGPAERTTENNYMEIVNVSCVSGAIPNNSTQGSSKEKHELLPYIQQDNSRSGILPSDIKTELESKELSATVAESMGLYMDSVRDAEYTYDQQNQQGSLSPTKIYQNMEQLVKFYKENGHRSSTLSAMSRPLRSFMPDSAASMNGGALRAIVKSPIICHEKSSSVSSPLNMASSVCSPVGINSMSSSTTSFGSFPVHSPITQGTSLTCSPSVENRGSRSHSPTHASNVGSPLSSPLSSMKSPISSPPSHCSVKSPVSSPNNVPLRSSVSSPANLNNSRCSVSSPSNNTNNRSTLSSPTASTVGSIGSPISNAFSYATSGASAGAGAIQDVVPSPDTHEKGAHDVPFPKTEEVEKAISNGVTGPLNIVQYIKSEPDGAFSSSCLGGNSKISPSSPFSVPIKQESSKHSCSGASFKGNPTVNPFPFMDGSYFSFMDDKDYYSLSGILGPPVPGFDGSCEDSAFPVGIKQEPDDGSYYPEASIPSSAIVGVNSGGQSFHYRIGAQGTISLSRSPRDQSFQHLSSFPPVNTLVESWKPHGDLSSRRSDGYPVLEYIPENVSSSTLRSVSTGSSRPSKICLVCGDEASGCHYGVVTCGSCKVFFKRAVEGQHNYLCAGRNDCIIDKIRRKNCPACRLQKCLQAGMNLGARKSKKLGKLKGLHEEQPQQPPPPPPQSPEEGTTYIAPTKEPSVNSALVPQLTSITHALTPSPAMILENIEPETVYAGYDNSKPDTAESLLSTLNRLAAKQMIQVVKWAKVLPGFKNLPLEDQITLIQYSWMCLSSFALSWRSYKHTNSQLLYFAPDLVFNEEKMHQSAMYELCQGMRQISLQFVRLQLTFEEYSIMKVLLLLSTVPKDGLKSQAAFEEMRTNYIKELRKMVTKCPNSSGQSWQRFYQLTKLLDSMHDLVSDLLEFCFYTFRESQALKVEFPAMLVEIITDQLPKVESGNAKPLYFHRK
Summary of the method: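 Cell-free radioligand binding to MR in adrenalectomized rat brain supernatant, scintillation counted 24 h after dosing. Loss of signal versus DMSO baseline marks displacement. Primary screen in duplicate at 25 uM; actives retested as concentration series.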

Row | Structure (SMILES) | AC50 | outcome
1 | C[C@@H]1C[C@H]2[C@@H]3CCC4=CC(=O)C=C[C@]4(C)[C@@]3(F)[C@@H](O)C[C@]2(C)[C@@]1(O)C(=O)COP(=O)(O)O | 8.69 nM (active) and 2.18 nM (active) and 33.9 nM (active) | –
2 | CCCCCCCCCCCCc1ccccc1S(=O)(=O)O | – | inactive
3 | CCC(=C(c1ccc(O)cc1)c1ccc(OCCN(C)C)cc1)c1ccccc1 | – | inactive
4 | C#C[C@]1(O)CC[C@H]2[C@@H]3CCC4=CC(=O)CC[C@@H]4[C@H]3CC[C@@]21C | 500 nM (active) | –
5 | CC#C[C@]1(O)CC[C@H]2[C@@H]3CCC4=CC(=O)CCC4=C3[C@@H](c3ccc(N(C)C)cc3)C[C@@]21C | 5210 nM (active) | –
6 | COCC(C)O (configuration not stated) | – | inactive

molecular target: Estrogen receptor (Homo sapiens) + Estrogen receptor beta (Homo sapiens) (UniProt P03372+Q92731); experiment: OT_ER_ERaERb_1440: Odyssey Thera (OT) 24-hour HEK293T Protein-Complementation Assay for Estrogen Receptor-alpha/-beta Homodimer (AID 2283356);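 also: heteromer of ER alpha and ER beta binding domains; hits raise reporter fluorescence and both agonists and antagonists give an increase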
Sequence (P03372 whole entry, looked up, the tested form may be a part): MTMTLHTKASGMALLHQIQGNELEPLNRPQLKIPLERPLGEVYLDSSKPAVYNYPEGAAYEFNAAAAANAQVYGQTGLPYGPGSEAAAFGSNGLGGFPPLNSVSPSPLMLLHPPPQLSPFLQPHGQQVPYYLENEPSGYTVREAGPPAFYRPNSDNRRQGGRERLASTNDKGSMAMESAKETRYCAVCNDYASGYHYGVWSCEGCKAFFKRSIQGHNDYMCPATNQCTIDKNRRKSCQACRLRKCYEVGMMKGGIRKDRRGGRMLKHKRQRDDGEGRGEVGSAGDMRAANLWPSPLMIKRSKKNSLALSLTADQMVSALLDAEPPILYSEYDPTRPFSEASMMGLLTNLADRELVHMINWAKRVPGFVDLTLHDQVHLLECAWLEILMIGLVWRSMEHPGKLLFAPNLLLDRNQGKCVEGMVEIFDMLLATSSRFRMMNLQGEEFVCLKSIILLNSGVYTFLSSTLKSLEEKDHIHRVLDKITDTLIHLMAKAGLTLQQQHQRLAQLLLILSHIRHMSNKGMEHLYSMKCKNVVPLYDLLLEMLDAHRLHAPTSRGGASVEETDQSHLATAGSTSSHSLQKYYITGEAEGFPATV
Sequence (Q92731 whole entry, looked up, the tested form may be a part): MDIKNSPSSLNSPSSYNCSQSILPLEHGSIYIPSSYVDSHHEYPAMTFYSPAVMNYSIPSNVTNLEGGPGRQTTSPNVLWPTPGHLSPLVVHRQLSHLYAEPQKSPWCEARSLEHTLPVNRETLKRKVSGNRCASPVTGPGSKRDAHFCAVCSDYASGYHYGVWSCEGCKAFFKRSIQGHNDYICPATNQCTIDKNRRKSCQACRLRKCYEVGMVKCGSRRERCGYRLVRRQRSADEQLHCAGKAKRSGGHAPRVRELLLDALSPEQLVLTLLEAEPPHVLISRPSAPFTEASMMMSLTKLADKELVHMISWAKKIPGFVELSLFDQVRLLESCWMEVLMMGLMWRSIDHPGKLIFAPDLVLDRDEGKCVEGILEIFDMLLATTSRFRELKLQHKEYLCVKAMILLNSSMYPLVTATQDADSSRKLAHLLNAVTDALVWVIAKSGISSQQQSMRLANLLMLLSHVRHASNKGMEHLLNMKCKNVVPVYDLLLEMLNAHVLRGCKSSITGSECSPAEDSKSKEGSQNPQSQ
Summary of the method: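 HEK293T stably expressing a PCA of ER alpha LBD (aa 310-547) and ER beta LBD (aa 263-489). After 24 h compound exposure, mean fluorescence intensity in nucleus (agonists) or nucleus and cytoplasm (antagonists) measured by laser scanning cytometry versus vehicle.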

Row | Structure (SMILES) | AC50 | outcome
7 | OC1CCC(C2CCCCC2)CC1 (configuration not stated) | 60.7 µM (active) and 64.1 µM (active) and 59.4 µM (active) | inactive
8 | CN1CCC[C@H]1c1cccnc1 | – | inactive
9 | Oc1cccc(O)c1 | 32.1 µM (active) | –
10 | N#C[C@@H]1CC(F)(F)CN1C(=O)CNC1CC2CCC(C1)N2c1ncccn1 (some centres not stated) | – | inactive
11 | C[C@@H]1C[C@H]2[C@@H]3CCC4=CC(=O)C=C[C@]4(C)[C@@]3(F)[C@@H](O)C[C@]2(C)[C@@]1(O)C(=O)COP(=O)(O)O | – | inactive
12 | CCc1nn(C2CCCCC2)c2cc(C3(C#N)CCC(C(=O)O)CC3)ccc12 (configuration not stated) | – | inactive
13 | CN(C)C=O | – | inactive
14 | CCCCCCCCC(=O)O | – | inactive
15 | CCCCCCCCCCCCc1ccccc1S(=O)(=O)O | – | inactive
16 | OCCC(F)(F)C(F)(F)C(F)(F)C(F)(F)C(F)(F)C(F)(F)F | – | inactive
17 | CC(=O)CC(C)(C)O | – | inactive
18 | CCc1ccc(CCOc2ccc(CC3SC(=O)NC3=O)cc2)nc1 (configuration not stated) | – | inactive
19 | CCCOC(=O)c1ccc(O)cc1 | 15.5 µM (active) | –
20 | CC(C)(C)CC(C)(C)c1ccc(O)c(-n2nc3ccccc3n2)c1 | – | inactive
21 | CCCCCCCCOC(=O)CCCCCCCCC(=O)OCCCCCCCC | – | inactive
22 | c1ccc2c(c1)Cc1ccccc1-2 | – | inactive
23 | CC(C)(C)c1cc(C(C)(C)C)c(O)c(C(C)(C)C)c1 | 73.3 µM (active) | –
24 | CCCCCCCCCCCCCCCS(=O)(=O)Oc1ccccc1 | – | inactive
25 | CCCCC(CC)COC(=O)CCCCC(=O)OCc1ccccc1 (configuration not stated) | – | inactive
26 | C#C[C@]1(O)CC[C@H]2[C@@H]3CCC4=CC(=O)CC[C@@H]4[C@H]3CC[C@@]21C | – | inactive
27 | O=C(O)Cc1cc(I)c(Oc2cc(I)c(O)c(I)c2)c(I)c1 | – | inactive
28 | NC(=O)N(O)[C@@H]1C=C[C@H](Oc2cccc(Oc3ccc(F)cc3)c2)C1 | 34.8 µM (active) | –
29 | COc1ccc([N+](=O)[O-])cc1N | – | inactive
30 | OCCC(F)(F)C(F)(F)C(F)(F)C(F)(F)C(F)(F)C(F)(F)C(F)(F)C(F)(F)F | – | inactive
31 | CCCCCCCCCCCCN1CCCC1=O | – | inactive
